Source: PubChem BioAssay (NCATS)
Results filed as inconclusive are left out. Activity calls are given as the source filed them. Calls follow the shape of the dose curve; as a rule, active = well fitted curve in the direction sought with a large enough effect; inconclusive = small, poorly fitted or top-dose-only effect, or another doubt; inactive = no such curve, though single readings can be large; an effect the other way counts as inactive or inconclusive.

Key:
[1] = molecular target: Rap guanine nucleotide exchange factor 3 (Homo sapiens) (UniProt O95398); assay: Confirmatory qHTS for antagonist of cAMP-regulated guanine nucleotide exchange factor 3 (EPAC1) (AID 1645880); also: nearly all actives have a fitted effect of over 55% in size; also: potency is read from the fitted curve at half-maximal effect
In short: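 Nucleotide exchange uses 100 nM EPAC1, 250 nM RAP1B-BODIPY-GDP and 50 uM GDP, with compounds in a concentration-titration series. After 5 min at room temperature, fluorescence (480 nm ex/540 nm em) is read every 5 min for 30 min. Data are normalized to control ATA and DMSO.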

[2] = molecular target: Rap guanine nucleotide exchange factor 3 (Homo sapiens) (UniProt O95398); assay: Confirmatory qHTS for agonist of cAMP-regulated guanine nucleotide exchange factor 3 (EPAC1) (AID 1645881);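 also: EPAC1 catalysed release of BODIPY-GDP from Rap1B seen as fluorescence loss; 100% = effect of cAMP agonist control; nearly all actives have a fitted effect of over 75% in size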
[3] = molecular target: Rap guanine nucleotide exchange factor 4 (Homo sapiens) (UniProt Q8WZA2); assay: Confirmatory qHTS for agonist of cAMP-regulated guanine nucleotide exchange factor 4 (EPAC2) (AID 1645884);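 also: nucleotide exchange releases bodipy-GDP from Rap1 and this lowers its fluorescence; % is scaled to controls: 0 for no effect and ±100 for the full control effect; nearly all actives have a fitted effect of over 65% in size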
[4] = molecular target: Rap guanine nucleotide exchange factor 4 (Homo sapiens) (UniProt Q8WZA2); assay: Confirmatory qHTS for antagonist of cAMP-regulated guanine nucleotide exchange factor 4 (EPAC2) (AID 1645885); also: nearly all actives have a fitted effect of over 25% in size; also: potency is read from the fitted curve at half-maximal effect; as to activity change, negative = inhibition: % is scaled to controls: 0 for no effect and ±100 for the full control effect
[5] = molecular target: Rap guanine nucleotide exchange factor 3 (Homo sapiens) (UniProt O95398); assay: Counterscreen qHTS for antagonist of cAMP-regulated guanine nucleotide exchange factor 3 (EPAC1) (AID 1645888);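 also: fluorescence loss as bound BODIPY-GDP is released from Rap1B; % of control where 0% means no effect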
In short: (§1)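 Measured: fluorescence of BODIPY-GDP bound to Rap1B, which falls as exchange proceeds. Conditions include 50 uM competing GDP, 5 and 30 min reads, and a later cAMP challenge for antagonist detection.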

[6] = molecular target: Rap guanine nucleotide exchange factor 3 (Homo sapiens) (UniProt O95398); assay: Counterscreen qHTS for agonist of cAMP-regulated guanine nucleotide exchange factor 3 (EPAC1) (AID 1645889); also: % of control where 0% means no effect; nearly all actives have a fitted effect of over 40% in size
In short: as §1

Chain of Rap guanine nucleotide exchange factor 3 (Homo sapiens) (O95398 whole entry, looked up): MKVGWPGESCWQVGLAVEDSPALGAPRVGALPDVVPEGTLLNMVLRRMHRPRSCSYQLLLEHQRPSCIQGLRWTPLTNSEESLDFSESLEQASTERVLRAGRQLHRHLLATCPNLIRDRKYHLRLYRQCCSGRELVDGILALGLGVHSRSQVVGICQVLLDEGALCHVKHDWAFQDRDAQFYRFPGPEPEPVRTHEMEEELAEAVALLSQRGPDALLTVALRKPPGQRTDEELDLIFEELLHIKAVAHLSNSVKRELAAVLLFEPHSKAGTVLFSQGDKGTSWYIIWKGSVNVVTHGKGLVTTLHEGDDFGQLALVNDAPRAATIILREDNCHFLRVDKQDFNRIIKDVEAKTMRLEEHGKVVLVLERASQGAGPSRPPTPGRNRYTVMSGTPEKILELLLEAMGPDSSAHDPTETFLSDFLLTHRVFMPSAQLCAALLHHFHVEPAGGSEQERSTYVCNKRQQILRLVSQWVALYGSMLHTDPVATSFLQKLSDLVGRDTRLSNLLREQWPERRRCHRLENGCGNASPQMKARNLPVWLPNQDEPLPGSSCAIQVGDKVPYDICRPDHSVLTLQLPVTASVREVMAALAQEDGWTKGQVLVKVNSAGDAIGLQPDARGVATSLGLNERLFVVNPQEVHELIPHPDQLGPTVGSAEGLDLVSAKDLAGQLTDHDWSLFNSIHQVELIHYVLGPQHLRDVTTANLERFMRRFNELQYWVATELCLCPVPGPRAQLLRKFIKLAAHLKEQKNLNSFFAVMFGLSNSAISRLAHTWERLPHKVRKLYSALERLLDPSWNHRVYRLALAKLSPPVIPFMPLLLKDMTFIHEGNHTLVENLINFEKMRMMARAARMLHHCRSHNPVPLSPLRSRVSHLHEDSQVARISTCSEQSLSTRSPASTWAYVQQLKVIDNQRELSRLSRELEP
Chain of Rap guanine nucleotide exchange factor 4 (Homo sapiens) (Q8WZA2 whole entry, looked up): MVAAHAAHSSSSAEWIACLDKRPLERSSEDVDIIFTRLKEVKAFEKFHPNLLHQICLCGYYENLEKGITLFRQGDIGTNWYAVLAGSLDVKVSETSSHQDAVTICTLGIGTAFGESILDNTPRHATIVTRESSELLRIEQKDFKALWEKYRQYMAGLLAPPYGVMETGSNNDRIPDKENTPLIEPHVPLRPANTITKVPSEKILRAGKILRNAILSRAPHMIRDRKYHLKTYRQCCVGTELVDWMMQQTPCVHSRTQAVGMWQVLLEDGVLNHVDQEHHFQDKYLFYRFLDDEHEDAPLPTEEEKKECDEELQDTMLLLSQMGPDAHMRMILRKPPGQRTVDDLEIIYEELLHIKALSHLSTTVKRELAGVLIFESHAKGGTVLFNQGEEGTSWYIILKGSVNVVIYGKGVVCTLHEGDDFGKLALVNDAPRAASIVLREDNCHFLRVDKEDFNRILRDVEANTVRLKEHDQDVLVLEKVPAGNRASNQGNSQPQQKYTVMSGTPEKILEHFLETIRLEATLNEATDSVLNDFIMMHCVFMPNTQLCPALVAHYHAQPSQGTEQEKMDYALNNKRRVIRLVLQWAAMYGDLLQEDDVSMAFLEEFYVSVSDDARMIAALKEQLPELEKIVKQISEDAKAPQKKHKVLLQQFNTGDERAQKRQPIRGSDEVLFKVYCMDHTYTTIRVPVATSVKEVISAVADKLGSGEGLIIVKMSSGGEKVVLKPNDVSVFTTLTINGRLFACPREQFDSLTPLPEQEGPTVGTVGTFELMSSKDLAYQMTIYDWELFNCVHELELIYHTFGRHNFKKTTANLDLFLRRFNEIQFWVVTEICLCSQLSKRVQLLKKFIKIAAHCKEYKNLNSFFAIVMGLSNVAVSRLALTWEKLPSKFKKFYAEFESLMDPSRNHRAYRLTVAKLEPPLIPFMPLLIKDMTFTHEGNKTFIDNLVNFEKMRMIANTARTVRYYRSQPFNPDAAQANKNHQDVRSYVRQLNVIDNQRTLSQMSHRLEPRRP

CCOc1cccc(CC(=O)NCc2ccc3c(c2)CCN3C(C)=O)c1OCC
inactive: Potency [1] | Potency [2] | Potency [3] | Potency [4] | Potency [5] | Potency [6]

Oc1ccc(NCc2cccs2)cc1
inactive: Potency [1] | Potency [2] | activation [3] 14.6% [at 17.1 µM, percent relative to cAMP agonist control] | Potency [4] | activity change, negative = inhibition [5] 0.945% [at 30.8 µM] | activation [6] 21.5% [at 30.8 µM]

O=C(CSc1nnc(CCc2ccccc2)n1-c1ccc(Cl)cc1)NCc1ccccc1
inactive: Potency [1] | Potency [2] | Potency [3] | Potency [4] | Potency [5] | Potency [6]

COCCNC(=O)CS(=O)Cc1nc(-c2ccc(Cl)cc2)oc1C (stereo not given)
inactive: Potency [1] | Potency [2] | activation [3] 3.09% [at 17.1 µM, percent relative to cAMP agonist control] | Potency [4] | activity change, negative = inhibition [5] 7.48% [at 30.8 µM] | activation [6] 14.9% [at 30.8 µM]

CCCc1cc2c(cc1N(C)S(=O)(=O)c1ccccc1)OCO2
inactive: Potency [1] | Potency [2] | Potency [3] | Potency [4] | Potency [5] | Potency [6]

Cc1cc(-c2csc(N)n2)c(C)n1CCC(C)C
inactive: Potency [1] | Potency [2] | Potency [3] | Potency [4] | Potency [5] | Potency [6]

COCCN(C)Cc1nc(C(c2ccccc2)c2ccccc2)no1
inactive: Potency [1] | Potency [2] | Potency [3] | Potency [5] | Potency [6]
active: Potency [4] 47.8 µM

CN1CCN(S(=O)(=O)c2ccc(Nc3ccc(F)cc3)nc2)CC1
inactive: Potency [1] | Potency [2] | activation [3] 6.27% [at 17.1 µM, percent relative to cAMP agonist control] | Potency [4] | activity change, negative = inhibition [5] -5.53% [at 30.8 µM] | activation [6] 16.5% [at 30.8 µM]

CC1=NOC(=O)/C1=C\c1ccc(-c2ccc(Cl)cc2Cl)o1
active: Potency [1] 15.8 µM
inactive: Potency [2] | activation [3] -0.185% [at 17.1 µM, percent relative to cAMP agonist control] | Potency [4] | activity change, negative = inhibition [5] -37.2% [at 30.8 µM] | activation [6] 15.1% [at 30.8 µM]

NNc1nc2c(Cl)ccc(Cl)c2s1
inactive: Potency [1] | Potency [2] | Potency [3] | Potency [4] | Potency [5] | Potency [6]

C=CCOc1ccc(/C=C2\SC(=S)N(NS(=O)(=O)c3ccc(C)cc3)C2=O)cc1
active: Potency [1] 21.3 µM
inactive: Potency [2] | Potency [3] | Potency [4] | Potency [5] | Potency [6]

COc1ccc(OC)c(/C=C2\SC(=S)N(NS(=O)(=O)c3ccccc3)C2=O)c1
active: Potency [1] 23.9 µM | Potency [4] 33.8 µM
inactive: Potency [2] | Potency [3] | Potency [5] | Potency [6]

CC1(C(=O)NS(=O)(=O)c2ccc(Cl)s2)CCN1C(=O)c1ccc(C2CCCCC2)cc1 (stereo not given)
inactive: Potency [2] | activation [3] 6.57% [at 17.1 µM, percent relative to cAMP agonist control] | Potency [4] | activity change, negative = inhibition [5] -3.31% [at 30.8 µM] | activation [6] -4.08% [at 30.8 µM]
active: Potency [1] 79.4 µM

O=C(NCCOc1ccccc1-c1ccccc1)c1ccco1
inactive: Potency [1] | Potency [2] | activation [3] 6.96% [at 17.1 µM, percent relative to cAMP agonist control] | Potency [4] | activity change, negative = inhibition [5] -5.39% [at 30.8 µM] | activation [6] 12.2% [at 30.8 µM]

Cc1cc(C(=O)COC(=O)C2COc3ccccc3O2)c(C)n1CC1CCCO1 (stereo not given)
inactive: Potency [1] | Potency [2] | Potency [3] | Potency [4] | Potency [5] | Potency [6]

COCCn1c(SCC(=O)c2ccccc2)nc2cc(C(=O)NC3CCCC3)ccc2c1=O
inactive: Potency [1] | Potency [2] | Potency [3] | Potency [4] | Potency [5] | Potency [6]

COc1cc(CCc2ccccc2)c(C(=O)O)c(O)c1CC=C(C)C
active: Potency [1] 42.6 µM
inactive: Potency [2] | Potency [3] | Potency [4] | Potency [5] | Potency [6]

CN(Cc1ccc(F)cc1)C(=O)c1cccc(OCc2ccccc2)c1
inactive: Potency [1] | Potency [2] | activation [3] 10.9% [at 17.1 µM, percent relative to cAMP agonist control] | Potency [4] | activity change, negative = inhibition [5] 1.29% [at 30.8 µM] | activation [6] -0.388% [at 30.8 µM]

CCCCn1c(N)c(N(CC(C)C)C(=O)C2CCN(C(=O)c3ccc(Cl)cc3)CC2)c(=O)[nH]c1=O
inactive: Potency [1] | Potency [2] | Potency [3] | Potency [4] | Potency [5] | Potency [6]

CCOc1c(OC)cccc1C1CC(=O)Nc2cc3c(cc21)OCCO3 (stereo not given)
inactive: Potency [1] | Potency [2] | Potency [3] | Potency [4] | Potency [5] | Potency [6]

O=C(O)CN1C(=O)/C(=C\c2cccc(OCc3ccc(Cl)cc3)c2)SC1=S
active: Potency [1] 75.7 µM
inactive: Potency [2] | Potency [3] | Potency [4] | Potency [5] | Potency [6]

COC(=O)c1cc(OC)nc2ccc(Br)cc12
inactive: Potency [1] | Potency [2] | Potency [3] | Potency [4] | Potency [5] | Potency [6]

CC1(C)CC[C@]2(C(=O)n3ccnc3)CC[C@]3(C)[C@H](C(=O)C=C4[C@@]5(C)C=C(C#N)C(=O)C(C)(C)[C@@H]5CC[C@]43C)[C@@H]2C1
inactive: Potency [2] | activation [3] -11.4% [at 17.1 µM, percent relative to cAMP agonist control] | Potency [4] | activity change, negative = inhibition [5] -3.92% [at 30.8 µM] | activation [6] 18.4% [at 30.8 µM]
active: Potency [1] 14.1 µM

COc1ccc(S(=O)(=O)CC(=O)c2cc3cc(Br)ccc3oc2=O)cc1
inactive: Potency [2] | activation [3] -4.99% [at 17.1 µM, percent relative to cAMP agonist control] | Potency [4] | activity change, negative = inhibition [5] -4.76% [at 30.8 µM] | activation [6] 7.34% [at 30.8 µM]
active: Potency [1] 50.1 µM

CCN1/C(=C/C(C)=C/c2sc3ccccc3[n+]2CC)Sc2ccccc21
active: Potency [1] 50.1 µM
inactive: Potency [2] | activation [3] 8.04% [at 17.1 µM, percent relative to cAMP agonist control] | Potency [4] | activity change, negative = inhibition [5] 12.4% [at 30.8 µM] | activation [6] 12.5% [at 30.8 µM]

CCC(NS(=O)(=O)c1ccc2c(c1)NC(=O)C(C)C(=O)N2)c1cccs1 (stereo not given)
inactive: Potency [1] | Potency [2] | Potency [3] | Potency [4] | Potency [5] | Potency [6]

CC(C)CC(C(=O)NC1CCCCC1)N(Cc1ccccc1)C(=O)c1snc(C(N)=O)c1N (stereo not given)
inactive: Potency [1] | Potency [2] | activation [3] 1.37% [at 17.1 µM, percent relative to cAMP agonist control] | Potency [4] | activity change, negative = inhibition [5] -17.8% [at 30.8 µM] | activation [6] 19% [at 30.8 µM]

O=C1c2ccccc2C(=O)N1c1nc(-c2cccs2)cs1
inactive: Potency [2] | Potency [3] | Potency [5] | Potency [6]
active: Potency [1] 4.78 µM | Potency [4] 60.1 µM

O=C(NS(=O)(=O)c1ccc2ccc(S(=O)(=O)NCCSc3ccccc3)cc2c1)c1cccc2ccccc12
active: Potency [1] 42.6 µM | Potency [4] 67.5 µM
inactive: Potency [2] | Potency [3] | Potency [5] | Potency [6]

CC1Cc2cc(C(=O)O)ccc2O1 (stereo not given)
inactive: Potency [1] | Potency [2] | Potency [3] | Potency [4] | Potency [5] | Potency [6]
